BAZ2B block – blocks human BAZ2B; Q9UIF8; Potency, µM (series often up to 114 µM), most hits filed as inhibitors; AID 504333; AlphaScreen BAZ2B-H3K14Ac peptide displacement; hit rate 4.4% among 360,000; further: nearly all actives have a fitted effect of over 60% in size
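Multi-concentration screen (max 110 uM) measuring displacement of acetylated histone H3 peptide from BAZ2B by AlphaScreen, using 50 nM protein, 50 nM peptide and 10 ug/mL streptavidin donor plus Ni-chelate acceptor beads.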
L3MBTL1 block – inhibitors of human L3MBTL1; AlphaScreen L3MBTL1–H3K9me1 peptide binding; Q9Y468; hit rate 0.66% among 230,000; Potency, µM (highest dose often 57.1 µM), actives largely listed as inhibitors; further: nearly all actives have a fitted effect of over 60% in size
Target sequence (Q9Y468 whole entry, looked up): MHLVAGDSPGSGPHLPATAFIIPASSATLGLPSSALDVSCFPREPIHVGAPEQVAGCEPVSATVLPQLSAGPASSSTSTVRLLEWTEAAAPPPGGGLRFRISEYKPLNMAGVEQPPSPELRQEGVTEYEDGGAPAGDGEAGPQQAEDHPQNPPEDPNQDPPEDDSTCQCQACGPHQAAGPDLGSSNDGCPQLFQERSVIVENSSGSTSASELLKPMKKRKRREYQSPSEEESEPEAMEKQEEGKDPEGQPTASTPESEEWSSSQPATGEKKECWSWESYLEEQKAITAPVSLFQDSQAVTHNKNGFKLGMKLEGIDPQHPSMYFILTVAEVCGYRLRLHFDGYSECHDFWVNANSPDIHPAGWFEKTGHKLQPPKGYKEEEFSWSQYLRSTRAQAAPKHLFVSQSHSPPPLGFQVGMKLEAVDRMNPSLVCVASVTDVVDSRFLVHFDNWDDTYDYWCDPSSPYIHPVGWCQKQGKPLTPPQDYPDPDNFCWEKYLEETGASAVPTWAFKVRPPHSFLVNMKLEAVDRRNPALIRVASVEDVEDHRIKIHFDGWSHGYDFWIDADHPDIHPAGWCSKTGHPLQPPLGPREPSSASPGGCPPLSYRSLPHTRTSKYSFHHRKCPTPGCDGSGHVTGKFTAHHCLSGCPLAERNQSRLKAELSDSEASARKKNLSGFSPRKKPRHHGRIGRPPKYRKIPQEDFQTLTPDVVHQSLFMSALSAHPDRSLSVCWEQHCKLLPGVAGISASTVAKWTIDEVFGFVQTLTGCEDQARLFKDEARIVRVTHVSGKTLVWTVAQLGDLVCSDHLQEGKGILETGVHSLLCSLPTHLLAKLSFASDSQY
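AlphaScreen proximity signal between nickel-chelate acceptor and streptavidin donor beads (final 10 ug/mL) reports binding of 50 nM L3MBTL1 to 75 nM biotin-H3 K9me1 peptide; complex incubated with compounds 30 min at room temperature; cefsulodin titration as control.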
G9a inh – G9a (human) methyltransferase inhibition | Potency, µM (series often up to 102 µM), most hits filed as inhibitors | Q96KQ7 | hit rate 8.8% among 350,000 | G9a H3K9 monomethylation, AlphaScreen, 2 h; further: nearly all actives have a fitted effect of over 75% in size
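Quantitative HTS format: methyltransferase activity on a biotin-tagged H3K9 peptide is measured by AlphaScreen, using a rabbit anti-monomethyl-H3K9 antibody with streptavidin donor and anti-IgG acceptor beads. Final levels are 20 nM enzyme, 500 nM peptide, 20 uM SAM; 2 h RT.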
JMJD2A Tudor – inhibitors of human JMJD2A Tudor domain. O75164. AlphaScreen JMJD2A-Tudor / H3K4me3 peptide binding. Potency, µM (doses to about 114 µM), most hits filed as inhibitors. hit rate 4.4% among 390,000; further: nearly all actives have a fitted effect of over 50% in size
HP1b binding inh – blocks HP1-beta chromodomain binding to methylated histone tails; P83916; AlphaScreen HP1-beta / biotin-H3K9me3 peptide binding; Potency, µM (doses to about 114 µM), most hits filed as inhibitors; hit rate 0.56% among 390,000; AID 540317; further: nearly all actives have a fitted effect of over 70% in size
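AlphaScreen: HP1-beta (50 nM) preformed 30 min with biotin-H3(1-18)K9me3 peptide (50 nM) in PBS pH 7.4, 0.01% Tween-20. Compound added for 30 min at RT, then streptavidin donor/nickel chelate acceptor beads (10 ug/mL) for 30 min.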
Of the large screens only hits and unclear results are named; the others gave an inactive call; ! = a repeat was not active. A selection: hits, their analogues and other compounds. The true share with any hit is near 11%. The call rests on the fitted dose curve; in most records, active means well fitted inhibition curve with a large enough effect; inconclusive means small, poorly fitted or top-dose-only effect; inactive means no such curve, though single readings can be large or run the other way.

COc1ccccc1NC(C)C(=O)N/N=C/c1cccs1 (centres undefined)	BAZ2B block inconclusive
Cc1ccc(/C(O)=C2/C(=O)C(=O)N(c3ccccn3)C2c2ccc([N+](=O)[O-])cc2)cc1 (centres undefined)	G9a inh 71µM
CCN(CC)c1ccc(/C=C(\C#N)C(N)=O)cc1	none
COc1cc(NC(=O)CC(C)S(=O)(=O)c2ccc3c(c2)CCN3C(C)=O)cc(OC)c1OC (centres undefined)	G9a inh 11µM (no result: L3MBTL1 block)
COc1cc([N+](=O)[O-])ccc1NC(=S)Nn1cnnc1	BAZ2B block inconclusive, G9a inh 10µM, HP1b binding inh inconclusive (no result: L3MBTL1 block)
CCS(=O)(=O)N1CCc2cc(C(=O)NC(C)c3ccccc3)ccc21 (centres undefined)	none (no result: L3MBTL1 block)
CC(CC(=O)Nc1cccc(S(=O)(=O)N2CCCCC2)c1)c1ccccc1 (centres undefined)	L3MBTL1 block inconclusive, G9a inh inconclusive
CC(=O)c1c(C)[nH]c(C(=O)OCC(=O)c2ccc(C)s2)c1C	BAZ2B block 56µM
COc1ccccc1N1CCN(CCCOc2ccc(F)cc2)CC1	BAZ2B block inconclusive, G9a inh 8.9µM, JMJD2A Tudor 2.2µM, HP1b binding inh inconclusive (no result: L3MBTL1 block)
COc1ccc(OC)c(NC(=O)/C=C/c2ccc(S(=O)(=O)N3CCOCC3)cc2)c1	G9a inh 50µM
CCOc1ccc(-c2cc3c(=O)n(CC(=O)Nc4cc(F)ccc4C)ccn3n2)cc1	none (no result: L3MBTL1 block)
O=C(Cc1ccccc1)NCc1n[nH]c(=S)n1-c1ccc(Br)cc1	G9a inh inconclusive, JMJD2A Tudor inconclusive (no result: L3MBTL1 block)
COc1ccc(-c2n[nH]c(=S)n2-c2ccc(C)cc2)cc1	G9a inh 0.891µM, JMJD2A Tudor inconclusive (no result: L3MBTL1 block)
Cc1ccc(-c2nn(C)c(=O)c3ccccc23)cc1S(=O)(=O)NCCCN(C)C	none (no result: L3MBTL1 block)
O=C1Cc2cc(NS(=O)(=O)c3ccc([N+](=O)[O-])cc3)cc3c2N1CCC3	G9a inh 45µM
COc1cccc(-n2c(Cc3cc(=O)[nH]c(=O)[nH]3)nnc2SCC(=O)NC2CCCCC2)c1	G9a inh inconclusive
c1ccc(CCc2nn3c(C4COc5ccccc5O4)nnc3s2)cc1 (centres undefined)	G9a inh 3.5µM, JMJD2A Tudor inconclusive, HP1b binding inh inconclusive
COc1cccc(-n2c(Cc3cc(=O)[nH]c(=O)[nH]3)nnc2SCc2cccnc2)c1	G9a inh 50µM
Cc1[nH]c(-c2ccc(F)cc2)cc1C(=O)N1CCN(c2ccccc2)CC1	BAZ2B block inconclusive, G9a inh 50µM, JMJD2A Tudor 56µM (no result: L3MBTL1 block)
O=C(O)c1cccnc1SC1CC(=O)N(c2ccc(OC(F)F)cc2)C1=O (centres undefined)	G9a inh 45µM (no result: L3MBTL1 block)
COc1ccc2c(c1)c(C(=O)N/N=C/c1ccc(O)c(O)c1)c(C)n2C	BAZ2B block inconclusive, G9a inh 50µM
O=C(NCCOc1ccccc1)C1CCC(=O)N(CCCN2CCOCC2)C1 (centres undefined)	none (no result: BAZ2B block, L3MBTL1 block, G9a inh)
Cc1ccc(CNCc2cn[nH]c2-c2ccc(C)cc2)cc1	none (no result: BAZ2B block, L3MBTL1 block, G9a inh)
Cn1c2ccccc2c2c(C(=O)N3CCN(c4ccccc4)CC3)cn(C3CCCC3)c(=O)c21	BAZ2B block inconclusive, G9a inh 50µM, JMJD2A Tudor inconclusive (no result: L3MBTL1 block)
CCCCC(Br)C(=O)Nc1ccc(S(=O)(=O)Nc2cc(C)nc(C)n2)cc1 (centres undefined)	G9a inh 50µM (no result: L3MBTL1 block)
COc1ccc(N2CCN(C(CNC(=O)C(=O)NCc3cccnc3)c3cccnc3)CC2)cc1 (centres undefined)	none (no result: L3MBTL1 block)
CCOc1ccccc1NS(=O)(=O)c1c(C)nc2sccn2c1=O	none (no result: L3MBTL1 block)
CCCn1c(CN2CCN(C(=O)c3ccco3)CC2)nc2cc(S(=O)(=O)N(C)C)ccc21	G9a inh 40µM, HP1b binding inh inconclusive
CCOC(=O)c1ccc(OCC2c3cc(OC)c(OC)cc3CCN2C(=O)c2ccc(S(=O)(=O)N3CCCC3)cc2)cc1 (centres undefined)	none (no result: L3MBTL1 block)
CCS(=O)(=O)Nc1cc(-c2nc3cccnc3s2)ccc1C	G9a inh 50µM
Cc1ccccc1Cc1c(C)nc2nc(SCC(=O)NC(C)c3ccccc3)nn2c1C (centres undefined)	none (no result: L3MBTL1 block)
C=CCn1c(-c2ccc(F)cc2)n[nH]c1=S	G9a inh 20µM, JMJD2A Tudor 7.08µM (no result: L3MBTL1 block)
Cc1ccc(C2C(C(=O)c3cc4ccccc4o3)=C(O)C(=O)N2CCN2CCOCC2)cc1 (centres undefined)	G9a inh 40µM, JMJD2A Tudor inconclusive (no result: L3MBTL1 block)
O=c1c(-c2cccc(F)c2)nc2cncnc2n1-c1ccccc1	none (no result: BAZ2B block, L3MBTL1 block, JMJD2A Tudor, HP1b binding inh)
CC(C)(C)C(=O)NC(=S)Nc1sc2c(c1C(N)=O)CCC2	G9a inh 5.6µM, HP1b binding inh inconclusive
COc1cccc2cc(C(=O)NCCN3CCOCC3)oc12	G9a inh 45µM (no result: L3MBTL1 block)
Cc1ccc(NC(=O)C(=O)NCC(c2cccnc2)N2CCN(Cc3ccccc3)CC2)cc1F (centres undefined)	G9a inh inconclusive (no result: L3MBTL1 block)
COc1ccc(CN2CCN(c3ccc(F)cc3)CC2)c(OC)c1OC	none
CCOc1ccc(NC(C)C(=O)N/N=C/c2cccs2)cc1 (centres undefined)	BAZ2B block inconclusive, G9a inh 45µM
CCn1ccnc1CN(C)Cc1cn(-c2cc(C)ccc2C)nc1-c1ccccc1	BAZ2B block inconclusive, G9a inh 50µM, JMJD2A Tudor inconclusive
COc1ccc(CNc2ccc3c(c2)nc(C)n3C)cc1	G9a inh 3.55µM
CCOC(=O)COc1ccc(F)cc1C(=O)c1ccn2nc(-c3ccc(Cl)cc3)cc2n1	none (no result: L3MBTL1 block)
COc1cccc(C(=O)OCCNC(=O)c2cccnc2)c1	G9a inh 50µM (no result: L3MBTL1 block)
COCCNC(=O)C1=C(N)C(C(=O)Nc2ccc(C)c(S(=O)(=O)N3CCCCC3)c2)SC1=Nc1ccc(C)cc1C (centres undefined)	G9a inh 50.1µM (no result: L3MBTL1 block)
COc1ccccc1C(=O)NCc1nc2cccnc2n1Cc1ccc(F)cc1	none (no result: L3MBTL1 block)
CCOCCCNC(=S)N1CCC(C(=O)c2ccc(C)cc2)CC1	none
CCOC(=O)C1CCCN(CCC(=O)Nc2ccc(Br)cc2)C1 (centres undefined)	none (no result: G9a inh)
Cc1c(Cl)cccc1NS(=O)(=O)c1cc2c(cc1Cl)CCC(=O)N2	none (no result: BAZ2B block, L3MBTL1 block, G9a inh, HP1b binding inh)
Nc1ccccc1C(=O)NNc1ncc(C(F)(F)F)cc1Cl	BAZ2B block 50µM
O=C(O)c1cccc(N2C(=O)/C(=C/c3ccc(SCc4ccc(Cl)cc4)o3)SC2=S)c1	BAZ2B block 31.6µM, L3MBTL1 block 3.55µM, G9a inh 20µM, JMJD2A Tudor 44.7µM
COc1ccc(-c2nc(-c3ccccc3)c(-c3cccs3)[nH]2)cc1OC	JMJD2A Tudor 40µM (no result: L3MBTL1 block)
Cc1ccc(N2CC(C(=O)Nc3nnc(SCCC4OCCO4)s3)CC2=O)cc1 (centres undefined)	G9a inh 13µM (no result: L3MBTL1 block)
CCCC(c1nnnn1CCc1ccccc1)N1CCN(C(=O)c2ccco2)CC1 (centres undefined)	G9a inh inconclusive
CCOc1ccc(-c2c(C(=O)N/N=C/c3ccoc3)nnn2-c2nonc2N)cc1	none (no result: L3MBTL1 block)
Cc1ccc(N2CCN(C(=O)N3CCCC3)CC2)cc1C	none (no result: L3MBTL1 block)
Cc1cc(N2CCN(C)CC2)nc2ccc(NC(=S)NCCC(C)C)cc12	BAZ2B block inconclusive, G9a inh 50.1µM, JMJD2A Tudor inconclusive (no result: L3MBTL1 block)
COc1cc(CNCc2ccc(OC)c(OC)c2OC)cc(OC)c1	BAZ2B block 50µM, G9a inh inconclusive, JMJD2A Tudor 2.5µM (no result: L3MBTL1 block)
COc1ccc(-c2c3c(=O)n(C)c(=O)n(C)c3cn2C2CCCCC2)cc1	BAZ2B block 50µM, G9a inh inconclusive, JMJD2A Tudor inconclusive, HP1b binding inh inconclusive (no result: L3MBTL1 block)

Screening data deposited in PubChem BioAssay by National Center for Advancing Translational Sciences (NCATS).
